The panel holds about 83,000 compounds, 20% with a hit somewhere; the sample as a whole holds those more often.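 For each line, cells grew in 96-well plates with the test compound present at a single concentration for 48 hours.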 A number with no mark means an inactive call. Active and inactive are the calls of the source.

In the assay the test system is NCI-H460 lung. As to the kind of experiment: NCI-60 one-dose screen, 48 h (100 = growth as untreated, 0 = no growth, -100 = all killed). The conditions noted are these: 10 µM unless noted. As to the method:
Growth inhibition of the NCI-H460 human Non-Small Cell Lung tumor cell line is measured as a screen for anti-cancer activity. Cells are grown in 96 well plates and exposed to the test compound for 48 hours. Compounds are tested at a single concentration, which is 10^-5 M for most compounds. The reported endpoint is percent growth (GI% or GIPRCNT), where numbers from 0 - 100% represent growth inhibition, and numbers from -100% - 0 represent cell death. For example, a value of 40 represents 60% growth inhibition. A value of 0 means no net growth occurred over the course of the experiment. A value of -40 indicates 40% of cells at the beginning of the experiment died by the end of the experiment. A value of -100 means all cells are dead at the end of the experiment.
NCI-60 Human Tumor Cell Lines Screen was performed using the standard one-dose NCI protocol, which is described in more detail at https://dtp.cancer.gov/discovery_development/nci-60/default.htm.
Compounds with GIPRCNT values below 10 were considered active. Activity score was based on GIPRCNT using the following formula: […]
Score is 0 for GIPRCNT values of 100 or above, 50 for GIPRCNT values of 0, and 100 for GIPRCNT values of -100.
For `COc1ccc(-c2cc(/C=C/C(=O)c3ccc(OC)c(OC)c3)[nH]n2)cc1`, the growth was -71.1% (active). In the case of `COc1cc2nc(Cl)nc(Nc3cccc(C(=O)/C=C/c4ccc(F)cc4)c3)c2cc1OC`, the growth is 95.4%. On to `O=C1c2cc3c(cc2-c2c1c1ccc(Cl)cc1c(=O)n2C[C@H](O)[C@@H](O)[C@H](O)CO)OCO3`, for which the growth was 0.505% (active). Consider `COc1cc(C(=O)/C=C/c2cc(-c3ccc4c(c3)OCO4)n[nH]2)cc(OC)c1OC`, for which the growth is -55.2% (active). Consider `O=C(NO)c1ccc(Cn2c(=O)n(-c3ccccc3)c(=O)c3ccccc32)cc1`, for which the growth was 39%. The result for `C=C(C)[C@@H]1CC[C@]2(C)[C@H](CC[C@@H]3[C@H]4[C@H]5OC[C@@]4(CCC5(C)C)CC[C@]32C)[C@@]1(C)CCCN` reads -28.6% (active); that for `CC(C)=CCC/C(C)=C/CC/C(C)=C/CC/C(C)=C/CSC[C@H](NC(=O)CCCCCN1CCN(C)CC1)C(=O)NC1CCCCC1`, -7.73% (active). For the compound `NS(=O)(=O)c1ccc(CCNC(=O)/C=C/c2ccc(Cl)cc2)cc1`, the growth is 98%. As for `O=C1c2cccc3cccc(c23)C(=O)N1CC#Cc1ccc2c3c(cccc13)C(=O)N(CCN1CCNCC1)C2=O`, the growth was 73.1%.

With `C#CCN=C[C@]12CC[C@@H](C(=C)C)[C@@H]1[C@H]1CC[C@@H]3[C@@]4(C)CCC(=O)C(C)(C)[C@@H]4CC[C@@]3(C)[C@]1(C)CC2`, the growth is 70.8%.

Regarding `COc1cccc(-c2nn(-c3ccccc3)cc2-c2ccnc(NCCNS(=O)(=O)c3ccc(Cl)cc3)c2)c1`, the growth was 32.9%. As to `COc1cc(NC(C)CN(CC(C)C)C(C)C)c2ncccc2c1` (stereo not given), the growth is 106%.

Turning to `Cc1ccc(-c2nc([P+](c3ccccc3)(c3ccccc3)c3ccccc3)c(N3C[C@H]4C[C@H](C3)c3cccc(=O)n3C4)o2)cc1`, the growth is 105%. Consider `COc1ccc(-c2n/c(=C\c3c(O)[nH]c4ccc(OC)cc34)cc3c2=Nc2ccccc2-3)cc1`, for which the growth was -32.2% (active). In the case of `CCCNc1nc(N(C)O)nc(N(C)O)n1`, the growth is 11.5%.

Take `COc1ccc(/C(=C\c2ccc3c(c2)OCO3)C(=O)Nc2nc3ccccc3s2)cc1OC`: the growth is 102%. As for `Cc1cc2nc3c4cc(O)ccc4n(CCN(C)C)c3nc2cc1C`, the growth is 3.73% (active). With `O=C(N/N=C/c1ccccc1SSc1ccccc1/C=N/NC(=O)c1ccccc1)c1ccccc1`, the growth was 10% (active). Regarding `O=c1[nH]c(=S)[nH]c2nc[nH]c12`, the growth is 112%.

On to `Cc1csc(Nc2nc(-c3cccc(Br)c3)nc(C(Cl)(Cl)Cl)n2)n1`, for which the growth was 9.54% (active). Regarding `COc1ccc(/C=C/C(=O)NCCO)cc1`, the growth was 103%. For the compound `Cc1cc(N(CCCNc2ccnc3cc(Cl)ccc23)Cc2ccco2)nc(N2CCOCC2)n1`, the growth is 64.8%.

With `N#C/C(=C\c1ccc(-c2ccc(F)cc2)o1)c1nc(-c2ccco2)cs1`, the growth is 91.2%. For `Cn1cc(-c2csc(-c3cn(CCN)c4ccccc34)n2)c2cccnc21`, the growth was 24.8%. For `CCN1CCN(c2nc(C)cc(N(CCCNc3ccnc4cc(Cl)ccc34)Cc3ccco3)n2)CC1`, the growth is 39.9%.

`Nc1nc(N)c2nc3c(nc2n1)CCCCCCCCCC3`: the growth is 14.3%. As for `Cc1ccncc1C(=O)O`, the growth is 99.6%. For the compound `O=C(NO)c1ccc(Cn2c(=O)n(CCc3ccc(O)cc3)c(=O)c3ccccc32)cc1`, the growth is 60.4%.

Consider `CCN1CCN(C(=O)[C@]23CC[C@@H](C)[C@H](C)[C@H]2C2=CC[C@@H]4[C@@]5(C)C/C(=C/c6cccc(OC)c6OC)C(=O)C(C)(C)[C@@H]5CC[C@@]4(C)[C@]2(C)CC3)CC1`, for which the growth was 20.1%. With `O=C(/C=C\c1ccc2c(c1)OCO2)/C=C/c1ccc2c(c1)OCO2`, the growth was 99.1%. For the compound `c1ccc(CN2C(c3ccccc3)=Nc3ccccc3C2c2c[nH]c3ccccc23)cc1` (stereo not given), the growth is 43.4%. `Cc1ccc(N(CC(=O)Nc2ccc(S(=O)(=O)NC3CCN(C)CC3)cc2)S(=O)(=O)c2ccc(Cl)cc2)cc1`: the growth is 8.12% (active). Consider `N=C(N)c1ccc(S(N)(=O)=O)cc1`, for which the growth was 113%.

`COc1ccc(-c2n[nH]nc2-c2cc3ccccc3s2)cc1O`: the growth is 10.1%. As for `Cc1ccc(NC2CC(=O)N(c3c(C)cc(C)cc3C)C2=O)c(C)c1` (stereo not given), the figure is 108%; as for `COc1ccc2c(c1)c1nc3cc(C)c(C)cc3nc1n2CCN(C)C`, -22% (active). For the compound `NC1=NN=C2N(N)C(=O)c3cnn(-c4ccccc4)c3N2c2nc(-c3ccccc3)cc(-c3ccccc3)c21`, the growth is 103%.

For `C[N+](C)(CCCCCC[N+](C)(C)C1c2ccccc2-c2ccccc21)C1c2ccccc2-c2ccccc21`, the growth was 109%. In the case of `OCC12CCCC(CO)(COC1)C2O` (stereo not given), the growth is 100%. As to `O=c1c(CNc2ccc(S(=O)(=O)Nc3nccs3)cc2)coc2ccccc12`, the growth was 102%.

These data come from PubChem BioAssay (NCI).
